# MEKK3 PB1 HTS: MEKK3-MEK5 PB1 interaction, increase or decrease | Q99759 | bead-based flow cytometry, Alexa488-MEK5 binding to MEKK3; actives lie on both sides; 0 = blocked by unlabeled MEK5, 100 = vehicle | binding response (% of control), % at 10 µM | actives 1.4% (n = 290,000);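 active means binding response more than 3 SD above or below the average of its plate-row segment, actives on both sides; inconclusive means wells at one plate position flagged as instrument error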;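 further: Alexa488 bead fluorescence after subtracting the streptavidin-only scavenger bead signal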
# Target sequence (Q99759 whole entry, looked up): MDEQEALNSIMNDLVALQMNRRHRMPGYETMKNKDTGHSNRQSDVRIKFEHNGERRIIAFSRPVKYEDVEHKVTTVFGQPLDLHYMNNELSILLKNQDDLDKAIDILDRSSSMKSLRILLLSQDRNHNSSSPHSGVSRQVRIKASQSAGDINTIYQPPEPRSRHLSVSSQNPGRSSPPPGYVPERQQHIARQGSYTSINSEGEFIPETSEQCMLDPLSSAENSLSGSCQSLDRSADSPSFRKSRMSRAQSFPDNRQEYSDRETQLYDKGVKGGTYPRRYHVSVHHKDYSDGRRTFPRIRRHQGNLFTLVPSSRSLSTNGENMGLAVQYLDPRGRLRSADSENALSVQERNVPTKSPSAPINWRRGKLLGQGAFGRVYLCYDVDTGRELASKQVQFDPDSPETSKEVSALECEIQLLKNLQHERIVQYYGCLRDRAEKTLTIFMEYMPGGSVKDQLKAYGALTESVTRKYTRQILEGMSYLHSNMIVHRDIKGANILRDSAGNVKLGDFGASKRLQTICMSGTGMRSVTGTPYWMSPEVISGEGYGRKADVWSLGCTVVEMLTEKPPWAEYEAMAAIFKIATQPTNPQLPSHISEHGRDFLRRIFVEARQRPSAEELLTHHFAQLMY
# dFosB act-1: enhances mouse delta FosB homodimer DNA binding; actives 0.99% (n = 340,000); activation, % at 25 µM; AID 493131; purified delta FosB, TAMRA-CDK5 oligo fluorescence polarization; percent of positive-control signal above neutral wells;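 active means mean activation above about 17%, with every replicate also reaching it, limit read from the data, passing the limit was not always enough; inconclusive means only one of the two conditions met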
# MEKK2 mut-MEK5: signal of MEK5 binding to mutant human MEKK2 PB1 domain | bead flow cytometry, Alexa488-MEK5 binding to MEKK2 mutant | actives 0.35% (n = 290,000) | percent response, % at 10 µM; in the data active means percent response above about 24%, passing the limit was not always enough
# FID counter: counter-screen for HCV NS3 helicase inhibitors: DNA intercalator displacement; DNA fluorescent intercalator displacement, fluorescence; actives 0.17% (n = 290,000); inhibition, % at 7.9 µM; AID 1845; in the data active means inhibition above about 37%;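 further: 0% = vehicle and 100% = reference compound; higher means more ethidium bromide displaced from hairpin DNA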
# MEKK2wt PB1 HTS: raises or lowers MEK5 binding to wildtype human MEKK2 PB1 domain; bead flow cytometry, Alexa488-MEK5 binding to MEKK2 WT; actives lie on both sides; actives 1.1% (n = 290,000); binding response (% of control), % at 10 µM; in the data active means binding response below about 67% or above about 130%; inconclusive means no clear call, values can overlap the other calls; inactive means in between
# dFosB act-2: activators of mouse delta FosB homodimer DNA binding | shares compounds with dFosB act-1 | purified delta FosB, TAMRA-CDK5 oligo fluorescence polarization; normalised: neutral wells 0, positive control 100 | activation, % at 24.9 µM | 2,400 tested, under 10 active | AID 588690;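 active means highest replicate activation at or above 34% and every replicate reaching that threshold; inconclusive means meets only one of the two criteria; inactive means meets neither criterion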;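 further: higher polarization means more probe DNA bound by delta FosB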
# * marks the source's active call; other numbers are inactive results; ? = inconclusive; nt = not tested or not shown. The list is not random: actives were taken first. Their share in the collection is about 2.9%.
SMILES,MEKK3 PB1 HTS,dFosB act-1,MEKK2 mut-MEK5,FID counter,MEKK2wt PB1 HTS,dFosB act-2
CSc1nsc(SC)c1NC(=O)Nc1ccccc1C,92.0,33.2*,-13.0,-0.1,97.0,6.8
Cc1ccc(N2C(=O)c3ccc(C(=O)N4CCN(c5ccccc5F)CC4)cc3C2=O)cc1,100.0,2.1,1.0,-3.8,100.0,nt
COc1ccc(OCC(=O)Nc2nc3cc4c(cc3s2)OCCO4)cc1,nt,47.0*,nt,nt,nt,0.1
CC(C)NC(=O)CSc1nnc(C2CC2)n1-c1ccccc1,102.0,-5.8,3.0,-0.2,103.0,nt
O=C(Nc1nc2ccc(F)cc2s1)c1ccc(N2CCCC2=O)cc1,nt,25.2*,nt,nt,nt,0.0
CC1CCCCN1CCCNc1c(C=O)c(=O)[nH]c2ccccc12 (configuration not stated),101.0,0.2,6.0,1.1,113.0,nt
Cn1c(=O)c2c(nc(NCCNC(=O)c3ccco3)n2Cc2ccc(Cl)cc2Cl)n(C)c1=O,99.0,-3.7,3.0,-0.8,106.0,nt
COc1ccc(C(=O)Nc2ccccc2C(=O)NC(Cc2ccc(O)cc2)C(=O)NNC(=O)c2ccc(C)cc2)cc1 (configuration not stated),99.0,100.2*,9.0,-25.8,95.0,2.2
COc1ccccc1NCC(O)COc1ccc(C(C)(C)C)cc1 (configuration not stated),108.0,-7.1,3.0,-8.7,107.0,nt
Cc1ccc(-n2c(SCC(=O)Nc3nccs3)nc3c(c2=O)SCC3)cc1,nt,38.2*,nt,2.1,nt,0.6
CC1(C)SC(=S)N(NC(=O)Nc2ccccc2)C1N(O)C(=O)Nc1ccccc1 (configuration not stated),103.0,5.2,1.0,-1.5,96.0,nt
Cc1ccc(C)c(Cn2c3ccccc3c3cnn(CC(=O)NCc4ccccn4)c(=O)c32)c1,98.0,21.0*,-2.0,-31.9,97.0,0.7
O=C(Nc1ccc(-c2ccc3nncn3n2)cc1)c1ccc(Br)o1,110.0,54.0*,0.0,8.3,110.0,3.6
COc1ccc(/C=N/NC(=O)c2cc3c(ccc4ccccc43)o2)cc1OC,105.0,76.9*,3.0,-42.5,106.0,5.2
O=C(CCn1cnc2ccccc2c1=O)Nc1cccc(Cl)c1Cl,90.0,2.9,-5.0,-8.8,89.0,nt
COc1cccc(NC(=O)Cn2nnc(C(=O)NCCc3ccccc3)c2N)c1,103.0,37.1*,4.0,-15.3,101.0,3.0
C=C(C)CNC(=S)N1CCNC(=O)C1CC(=O)OC (configuration not stated),99.0,2.7,-1.0,-0.9,101.0,nt
COc1ccc(-c2nnc(SCC(=O)c3[nH]c(C)c(C(C)=O)c3C)o2)cc1,103.0,-1.2,1.0,-5.1,102.0,nt
COc1ccccc1CNC(=O)CCNC(=O)Cn1ccc2ccccc2c1=O,102.0,2.4,-2.0,-9.9,103.0,nt
Cc1ccc(Cl)cc1NC(=O)C(=O)N/N=C/c1ccc2c(c1)OCO2,98.0,39.9*,1.0,-7.4,104.0,-1.4
CCN(CC)S(=O)(=O)c1ccc(NS(=O)(=O)c2ccc3oc(=O)[nH]c3c2)cc1,100.0,0.0,3.0,1.6,107.0,nt
Cc1cc(C(=O)N/N=C/c2cc(Br)cc(Br)c2OC(=O)c2cccc(F)c2)n[nH]1,106.0,52.7*,-6.0,-4.8,91.0,4.2
CCCOc1ccc(C2c3c(oc4cc(C)c(C)cc4c3=O)C(=O)N2CCCN(C)C)cc1 (configuration not stated),97.0,28.2*,4.0,-7.3,98.0,1.8
COc1ccc(NC(=O)Cn2nnc(C(=O)NCc3cccs3)c2N)cc1Cl,102.0,35.3*,5.0,-4.3,99.0,5.3
COc1ccc(/C=N/n2c(=O)[nH]c3c([nH]c4ccc(Br)cc43)c2=O)cc1CN1CCOCC1,106.0,28.3*,5.0,0.2,112.0,3.4
SMILES,MEKK3 PB1 HTS,dFosB act-1,MEKK2 mut-MEK5,FID counter,MEKK2wt PB1 HTS,dFosB act-2
O=C(O)c1cc(S(=O)(=O)Nc2ccc3c(c2)OCCO3)c(Cl)cc1Cl,99.0,5.3,0.0,1.3,100.0,nt
Cc1ccc(S(=O)(=O)N2CCOCC2)cc1C(=O)N1CCN(c2ccc(C(F)(F)F)cn2)CC1,nt,-15.5,nt,nt,nt,nt
O=C1CN2Cc3c(ccc(Cl)c3Cl)N=C2N1,108.0,nt,1.0,nt,108.0,nt
COc1cc(C)nc(OCCNS(=O)(=O)c2cc(C)ccc2C)n1,105.0,7.7,9.0,-23.8,105.0,nt
C=CCn1c(SCC(=O)Nc2sccc2C#N)nc2sc(C)c(C)c2c1=O,101.0,22.9*,2.0,-0.5,91.0,-6.0
O=C(Nc1nc2c(Cl)ccc(Cl)c2s1)C1CC1,98.0,27.8*,-1.0,1.6,98.0,0.3
Cc1ccc(C(=O)N/N=C\c2ccc(OC(=O)c3cccc(F)c3)cc2)cn1,99.0,31.1*,-2.0,-28.1,100.0,0.3
O=C(Nc1ccc2c(c1)OCO2)Nc1ccc(Cl)cc1Cl,99.0,28.9*,2.0,2.3,100.0,1.4
CN(C)Cc1c(O)ccc2[nH]cnc12,80.0,3.8,-11.0,2.5,89.0,nt
Cc1ccc(C(=O)Nc2nnc(CC(=O)N/N=C/c3ccc(O)c(O)c3)s2)cc1,97.0,13.2,-9.0,-18.3,91.0,nt
C=CCSc1nc2sc(C)c(C)c2c(=O)n1N,95.0,-6.3,-2.0,-7.5,97.0,nt
O=C(N/N=C/c1ccc(Cl)c([N+](=O)[O-])c1)c1cc(-c2ccc3c4c(cccc24)CC3)n[nH]1,103.0,37.8*,-2.0,-6.0,100.0,6.9
COc1ccc(-c2ccc(/C=N/NC(=O)c3cccnc3)o2)c([N+](=O)[O-])c1,91.0,50.2*,-3.0,-1.3,85.0,-1.0
c1ccc(CSc2nnc(-c3c[nH]c4ccccc34)o2)cc1,102.0,20.0*,-2.0,-10.0,102.0,6.0
COc1ccccc1C(=O)Nc1cccc2c1CCCC2,104.0,-15.1,5.0,-25.2,102.0,nt
Cc1nc(NC(=O)/C=C/c2ccccc2)n[nH]1,102.0,-1.0,-2.0,-7.4,103.0,nt
Cc1ccc2nc(SCC(=O)NCc3ccco3)c(C#N)cc2c1,98.0,-17.9,-1.0,-4.1,90.0,nt
CSc1nc(SCC(=O)NCC2CCCO2)c2c3c(sc2n1)CN(C)CC3 (configuration not stated),106.0,nt,11.0,5.5,109.0,nt
O=C(CS(=O)(=O)Cc1ccccc1)Nc1nc2ccccc2s1,97.0,-1.4,-1.0,-8.1,92.0,nt
CC(=O)NC(CC(=O)N(Cc1ccccc1)c1cccc(C)c1)c1ccccc1 (configuration not stated),101.0,-10.7,1.0,-59.5,106.0,nt
CCOC(=O)CC(=O)NC(C)(C)CCCCC(C)(C)NC(=O)CC(=O)OCC,102.0,-7.2,2.0,-22.6,101.0,nt
COc1cc(CC(=O)OCC(=O)Nc2cccc([N+](=O)[O-])c2)cc(OC)c1OC,101.0,-1.8,20.0,7.4,109.0,nt
CC1CN(c2ccccn2)C(C)CN1C(=S)Nc1ccccc1 (configuration not stated),nt,-9.9,nt,nt,nt,nt

# High-throughput results: PubChem, several laboratories
